According to PubChem BioAssay (NCI):
This is part of a sample that, as a whole, favours compounds with a hit. Of some 83,000 tested, about 20% had one in any assay.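 Results are percent growth after 48 hours of single-concentration exposure. 100 means growth as in untreated cells, lower positive values show inhibition; negative values down to -100 show cell death.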 Calls of active or inactive are those of the source. How the source made its calls: active means growth percent below 10; inactive means the rest.

How the values were obtained:
Experiment in all cases: NCI-60 one-dose screen, 48 h (100 = growth as untreated, 0 = no growth, -100 = all killed)
Conditions in all cases: 10 µM
DU-145 prostate = system: DU-145 prostate
K-562 leukemia = system: K-562 leukemia
MALME-3M melanoma = system: MALME-3M melanoma
RXF 393 renal = system: RXF 393 renal
SF-268 CNS = system: SF-268 CNS
SF-295 CNS = system: SF-295 CNS
SF-539 CNS = system: SF-539 CNS
UACC-257 melanoma = system: UACC-257 melanoma
M14 melanoma = system: M14 melanoma
MDA-MB-231 breast = system: MDA-MB-231 breast

Measured: growth

O=C1Nc2ccc(Cl)cc2/C1=C/c1cccc(OCc2ccccc2)c1
active: RXF 393 renal -0.942%
inactive: DU-145 prostate 45.3% | K-562 leukemia 10.3% | MALME-3M melanoma 45.8% | SF-268 CNS 28.5% | SF-295 CNS 31.7% | SF-539 CNS 35.3% | UACC-257 melanoma 45.8% | M14 melanoma 27%

CN1CCN(c2ccc(Nc3nc(NCCCNC(=O)C4CCCCC4)c4sccc4n3)cc2)CC1
active: MALME-3M melanoma -97.1% | RXF 393 renal -36% | SF-539 CNS -77.9% | UACC-257 melanoma -30.7% | M14 melanoma -8.5%
inactive: DU-145 prostate 67.5% | MDA-MB-231 breast 39% | SF-268 CNS 62.2% | SF-295 CNS 38.4%

C=CC(=O)Nc1nc(-c2cccc(NS(=O)(=O)c3cccc4c(N(C)C)cccc34)c2)cs1
inactive: SF-295 CNS 37.8%
active: DU-145 prostate 3.39% | MALME-3M melanoma -76.1% | MDA-MB-231 breast -63.8% | RXF 393 renal -98.7% | SF-268 CNS 0.14% | SF-539 CNS -100% | UACC-257 melanoma -29.3% | M14 melanoma -78.7%

CC1(C)CC[C@]23CC[C@]4(C)[C@H](CC[C@@H]5[C@@]6(C)CC[C@H](N)C(C)(C)[C@@H]6CC[C@]54C)[C@H]2[C@H]1OC3=O
active: DU-145 prostate -79.8% | MALME-3M melanoma -95.9% | MDA-MB-231 breast -96.3% | RXF 393 renal -95.6% | SF-268 CNS -38.6% | SF-295 CNS -94.5% | SF-539 CNS -99.3% | UACC-257 melanoma -90.8% | M14 melanoma -77.6%

CCN1CCN(c2ccc(NC(=O)Nc3ccc4c(c3F)CCN4c3ccnc(C(=O)NC)c3)cc2C(F)(F)F)CC1
active: DU-145 prostate -91.2% | MALME-3M melanoma -94.3% | MDA-MB-231 breast -88.9% | RXF 393 renal -93% | SF-268 CNS -64.2% | SF-295 CNS -74.1% | SF-539 CNS -100% | M14 melanoma -92.6%
inactive: UACC-257 melanoma 99.3%

COc1ccc(-c2nc(S(=O)(=O)c3ccc(C)cc3)c(S(C)(=O)=O)o2)cc1
active: DU-145 prostate -99.1% | MALME-3M melanoma -95.5% | MDA-MB-231 breast -92.4% | RXF 393 renal -95.1% | SF-268 CNS -37% | SF-539 CNS -100% | UACC-257 melanoma -84.6% | M14 melanoma -31.9%
inactive: SF-295 CNS 78.4%

CNC(=O)c1cccc(N2CCc3c2ccc(NC(=O)Nc2ccc(N4CCN(C)CC4)c(C(F)(F)F)c2)c3F)c1
active: DU-145 prostate -76.2% | MALME-3M melanoma -96.3% | MDA-MB-231 breast -94.8% | RXF 393 renal -85.3% | SF-268 CNS -62.7% | SF-295 CNS -97.2% | SF-539 CNS -100% | UACC-257 melanoma -35% | M14 melanoma -93.3%

O=C1CCC(N2Cc3c(C#CCCCNC(=O)c4ccc(NC(=O)[C@@H]5NC6(CCCCC6)[C@@]6(C(=O)Nc7cc(Cl)ccc76)[C@H]5c5cccc(Cl)c5F)cc4)cccc3C2=O)C(=O)N1 (some centres not stated)
inactive: DU-145 prostate 82.1% | MALME-3M melanoma 17.7% | MDA-MB-231 breast 52% | RXF 393 renal 46.3% | SF-268 CNS 70.3% | SF-295 CNS 54.8% | SF-539 CNS 35.1% | UACC-257 melanoma 60.5% | M14 melanoma 50.1%

CNC(=O)c1cc(-c2ccc(NC(=O)Nc3ccc(C)cc3)cc2)nc2cccnc12
inactive: DU-145 prostate 109% | MALME-3M melanoma 109% | MDA-MB-231 breast 93.3% | RXF 393 renal 100% | SF-268 CNS 104% | SF-295 CNS 95.6% | SF-539 CNS 99% | UACC-257 melanoma 123% | M14 melanoma 116%

Cc1ccc(-c2nc3ccc(C(=O)N=Nc4c(O)[nH]c5ccc(Cl)cc45)cc3[nH]2)cc1
active: DU-145 prostate 6.16% | MALME-3M melanoma -28.7% | MDA-MB-231 breast -73% | RXF 393 renal -68% | SF-268 CNS -33.4% | M14 melanoma 6.09%
inactive: SF-295 CNS 10.1% | SF-539 CNS 33.2% | UACC-257 melanoma 81.7%

Cc1ccc(S(=O)(=O)c2nc(-c3ccccc3)oc2S(=O)(=O)CC(=O)N2CCCC2)cc1
inactive: SF-295 CNS 70.3%
active: DU-145 prostate -98.5% | MALME-3M melanoma -94.9% | MDA-MB-231 breast -94.8% | RXF 393 renal -93.8% | SF-268 CNS -0.601% | SF-539 CNS -100% | UACC-257 melanoma -92.2% | M14 melanoma -48.3%

Cc1ccc(-c2nc3ccc(C(=O)N=Nc4c(O)[nH]c5ccc(Br)cc45)cc3[nH]2)cc1
inactive: DU-145 prostate 17.2% | MALME-3M melanoma 90.5% | MDA-MB-231 breast 23% | RXF 393 renal 66.1% | SF-268 CNS 44.3% | SF-295 CNS 93.6% | SF-539 CNS 86.4% | UACC-257 melanoma 99.7% | M14 melanoma 55.8%

CC1(C)CC[C@]2(C(=O)O)CC[C@]3(C)C(=CC[C@@H]4[C@@]5(C)C/C(=C/c6ccncc6)[C@H](O)C(C)(C)[C@@H]5CC[C@]43C)[C@@H]2C1
inactive: DU-145 prostate 57.9% | MALME-3M melanoma 73.1% | MDA-MB-231 breast 34.1% | RXF 393 renal 24.2% | SF-268 CNS 46.9% | SF-295 CNS 20.1% | SF-539 CNS 27.8% | UACC-257 melanoma 64.3% | M14 melanoma 61.6%

C=C(C)[C@@H]1CC[C@]2(COP(=O)(OCC)OCC)CC[C@]3(C)[C@H](CC[C@@H]4[C@@](C)(CCCN)[C@H](C(=C)C)CC[C@]43C)[C@@H]12
active: RXF 393 renal 6.32%
inactive: DU-145 prostate 38% | MALME-3M melanoma 15.7% | MDA-MB-231 breast 21.9% | SF-268 CNS 42% | SF-295 CNS 24.7% | SF-539 CNS 19% | UACC-257 melanoma 20.5% | M14 melanoma 18.2%

CN1CCN(c2ccc(Nc3nc(N4CCN(S(=O)(=O)c5ccc(Cl)cc5)CC4)c4sccc4n3)cc2)CC1
inactive: SF-268 CNS 52.9%
active: DU-145 prostate -60.8% | MALME-3M melanoma -97.6% | MDA-MB-231 breast -86.3% | RXF 393 renal -95.7% | SF-295 CNS -78% | SF-539 CNS -100% | UACC-257 melanoma -87.1% | M14 melanoma -60.6%

COc1ccc(C(C)=C(c2ccc(OCCCN(C)C)cc2)c2ccc(OCCCN(C)C)cc2)cc1
active: DU-145 prostate -96.4% | MALME-3M melanoma -97% | MDA-MB-231 breast -97.4% | RXF 393 renal -94.6% | SF-268 CNS -73.7% | SF-295 CNS -85.2% | SF-539 CNS -99.5% | UACC-257 melanoma -96.1% | M14 melanoma -79.8%

O=c1[nH][nH]c(Nc2ccccc2)c1N=Nc1ccc(F)cc1
inactive: DU-145 prostate 102% | MALME-3M melanoma 116% | MDA-MB-231 breast 86.6% | RXF 393 renal 83.1% | SF-268 CNS 81.5% | SF-295 CNS 111% | SF-539 CNS 92.8% | UACC-257 melanoma 127% | M14 melanoma 107%

COc1ccc(-c2nc(S(=O)(=O)c3ccccc3)c(S(C)(=O)=O)o2)cc1
inactive: SF-268 CNS 61.8% | SF-295 CNS 87.3%
active: DU-145 prostate -92.8% | MALME-3M melanoma -92.7% | MDA-MB-231 breast -76.2% | RXF 393 renal -90.8% | SF-539 CNS -95.9% | UACC-257 melanoma -38.6% | M14 melanoma -24%

C=C(C)[C@@H]1CC[C@]2(C(=O)OC)CC[C@]3(C)[C@H](CC[C@@H]4[C@@]5(C)CC[C@H](N)C(C)(C)[C@@H]5CC[C@]43C)[C@@H]12
active: DU-145 prostate -87.9% | MALME-3M melanoma -97.7% | MDA-MB-231 breast -97.8% | RXF 393 renal -96% | SF-268 CNS -65.3% | SF-295 CNS -94.1% | SF-539 CNS -99.8% | UACC-257 melanoma -70% | M14 melanoma -74%

O=C(Cn1cc(CSc2nnc3oc4ccccc4n23)nn1)Nc1cccc(Cl)c1
inactive: DU-145 prostate 85.6% | MALME-3M melanoma 72.8% | MDA-MB-231 breast 63.4% | RXF 393 renal 76.8% | SF-268 CNS 71.8% | SF-295 CNS 66.8% | SF-539 CNS 70.6% | UACC-257 melanoma 71% | M14 melanoma 87.8%

CN1CCN(c2ccc(Nc3nc(NCCCNC(=O)c4ccccc4)c4sccc4n3)cc2)CC1
active: RXF 393 renal 2.61% | SF-539 CNS -89.5%
inactive: DU-145 prostate 75.5% | MALME-3M melanoma 46.1% | MDA-MB-231 breast 88.6% | SF-268 CNS 77.6% | SF-295 CNS 85.9% | UACC-257 melanoma 32.5% | M14 melanoma 38.6%

O=C(c1ccc(-n2c(=O)[nH]c3ccccc3c2=O)cc1)N1CCOCC1
inactive: DU-145 prostate 105% | MALME-3M melanoma 97.5% | MDA-MB-231 breast 95.5% | RXF 393 renal 127% | SF-268 CNS 88.1% | SF-295 CNS 102% | SF-539 CNS 93.8% | UACC-257 melanoma 127% | M14 melanoma 99.3%

O=C(Nc1ccc(OCc2ccccc2)cc1)Nc1ccc(Cl)c(C(F)(F)F)c1
inactive: DU-145 prostate 13% | SF-268 CNS 14.9% | M14 melanoma 19.3%
active: MALME-3M melanoma -30.8% | MDA-MB-231 breast -20% | RXF 393 renal -3.2% | SF-295 CNS -26.5% | SF-539 CNS -46.9% | UACC-257 melanoma -20.7%

CC(=O)c1ccc(NC(=O)NCn2c(=O)[nH]c3ccccc3c2=O)cc1
inactive: DU-145 prostate 104% | MALME-3M melanoma 93.2% | MDA-MB-231 breast 95.1% | RXF 393 renal 97.4% | SF-268 CNS 128% | SF-295 CNS 92.7% | SF-539 CNS 90.6% | UACC-257 melanoma 98.6% | M14 melanoma 110%

C=C[C@H]1[C@H](O[C@@H]2OC(CO)[C@@H](O)[C@H](O)C2OC(=O)c2c(O)cc(O)cc2-c2cccc(O)c2)OC=C2C(=O)OCC[C@H]21 (some centres not stated)
inactive: DU-145 prostate 105% | MALME-3M melanoma 92.6% | MDA-MB-231 breast 96.1% | RXF 393 renal 104% | SF-268 CNS 101% | SF-295 CNS 96.2% | SF-539 CNS 104% | UACC-257 melanoma 90.8% | M14 melanoma 101%

C#CCNC(=O)[C@]12CCC(C)(C)C[C@H]1C1=CC[C@@H]3[C@@](C)(CCC#N)[C@H](C(=C)C)CC[C@@]3(C)[C@]1(C)CC2
inactive: DU-145 prostate 91.4% | MALME-3M melanoma 75.9% | MDA-MB-231 breast 39.6% | RXF 393 renal 66.8% | SF-268 CNS 86.2% | SF-295 CNS 38.2% | SF-539 CNS 83.4% | UACC-257 melanoma 54.4% | M14 melanoma 76.3%

CN(C)c1cccc2c(S(=O)(=O)Nc3cccc(-c4csc(NC(=O)CCCCCN5CCN(c6cc7c(cc6F)C(=O)N(C6CCC(=O)NC6=O)C7=O)CC5)n4)c3)cccc12 (configuration not stated)
inactive: DU-145 prostate 97.2% | MALME-3M melanoma 87.1% | MDA-MB-231 breast 98% | RXF 393 renal 89.7% | SF-268 CNS 91.4% | SF-295 CNS 91.8% | SF-539 CNS 78.5% | UACC-257 melanoma 82% | M14 melanoma 97.3%

O=C(Nc1ccccc1)Nc1nc2ccccc2s1
inactive: DU-145 prostate 104% | MDA-MB-231 breast 79.5% | RXF 393 renal 110% | SF-268 CNS 111% | SF-295 CNS 82.3% | SF-539 CNS 88.6% | UACC-257 melanoma 20.8% | M14 melanoma 78.8%
active: MALME-3M melanoma -10.2%
